The source of these data is the supplement of paper PMC10849652.

Targets with a hit are over-represented here; the source holds about 7,900 in all. About 0.6% of all pairs of compound and target were hits. A number with no mark means an inactive call.

Chain of UniProt O43237 (O43237 whole entry, looked up): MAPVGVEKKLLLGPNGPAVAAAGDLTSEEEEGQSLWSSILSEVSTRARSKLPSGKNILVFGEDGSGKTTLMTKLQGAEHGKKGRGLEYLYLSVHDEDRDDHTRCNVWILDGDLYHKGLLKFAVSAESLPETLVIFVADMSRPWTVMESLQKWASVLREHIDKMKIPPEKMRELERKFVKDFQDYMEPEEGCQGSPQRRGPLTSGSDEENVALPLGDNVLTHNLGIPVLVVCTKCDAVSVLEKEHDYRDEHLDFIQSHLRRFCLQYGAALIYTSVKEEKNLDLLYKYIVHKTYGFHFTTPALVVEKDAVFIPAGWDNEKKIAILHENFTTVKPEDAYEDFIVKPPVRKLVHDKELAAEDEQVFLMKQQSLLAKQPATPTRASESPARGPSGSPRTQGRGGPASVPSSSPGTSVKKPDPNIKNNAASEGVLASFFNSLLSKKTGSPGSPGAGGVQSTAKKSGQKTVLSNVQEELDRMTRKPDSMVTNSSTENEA
Chain of UniProt P09668 (P09668 whole entry, looked up): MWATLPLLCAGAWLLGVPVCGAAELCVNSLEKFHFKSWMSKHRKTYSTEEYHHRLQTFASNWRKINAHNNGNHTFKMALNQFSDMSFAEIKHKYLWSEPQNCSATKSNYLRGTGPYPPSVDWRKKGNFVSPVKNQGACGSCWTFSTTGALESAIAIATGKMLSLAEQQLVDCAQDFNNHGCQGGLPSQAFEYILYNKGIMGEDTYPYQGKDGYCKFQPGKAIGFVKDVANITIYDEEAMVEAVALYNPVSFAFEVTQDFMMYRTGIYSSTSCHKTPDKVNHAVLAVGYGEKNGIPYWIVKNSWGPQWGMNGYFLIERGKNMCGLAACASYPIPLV
Chain of UniProt P98082 (P98082 whole entry, looked up): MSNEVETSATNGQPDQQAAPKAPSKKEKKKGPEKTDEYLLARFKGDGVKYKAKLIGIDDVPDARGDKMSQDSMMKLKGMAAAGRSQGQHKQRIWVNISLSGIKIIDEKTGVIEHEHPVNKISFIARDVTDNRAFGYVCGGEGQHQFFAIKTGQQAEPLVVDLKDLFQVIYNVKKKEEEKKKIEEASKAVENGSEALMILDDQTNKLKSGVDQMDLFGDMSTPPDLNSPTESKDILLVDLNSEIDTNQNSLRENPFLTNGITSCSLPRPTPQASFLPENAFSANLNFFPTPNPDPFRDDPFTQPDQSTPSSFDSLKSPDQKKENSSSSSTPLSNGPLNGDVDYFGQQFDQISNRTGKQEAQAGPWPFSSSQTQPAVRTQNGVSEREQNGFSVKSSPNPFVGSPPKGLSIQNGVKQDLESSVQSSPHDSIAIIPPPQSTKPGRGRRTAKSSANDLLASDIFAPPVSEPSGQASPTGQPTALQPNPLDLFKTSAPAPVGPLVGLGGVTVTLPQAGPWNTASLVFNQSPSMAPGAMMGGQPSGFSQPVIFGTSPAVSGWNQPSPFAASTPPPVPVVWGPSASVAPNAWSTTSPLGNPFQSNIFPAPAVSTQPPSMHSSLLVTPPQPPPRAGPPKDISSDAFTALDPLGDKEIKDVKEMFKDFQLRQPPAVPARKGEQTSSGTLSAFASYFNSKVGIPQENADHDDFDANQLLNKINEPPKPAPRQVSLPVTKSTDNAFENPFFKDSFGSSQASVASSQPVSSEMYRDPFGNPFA
Chain of UniProt P50570 (P50570 whole entry, looked up): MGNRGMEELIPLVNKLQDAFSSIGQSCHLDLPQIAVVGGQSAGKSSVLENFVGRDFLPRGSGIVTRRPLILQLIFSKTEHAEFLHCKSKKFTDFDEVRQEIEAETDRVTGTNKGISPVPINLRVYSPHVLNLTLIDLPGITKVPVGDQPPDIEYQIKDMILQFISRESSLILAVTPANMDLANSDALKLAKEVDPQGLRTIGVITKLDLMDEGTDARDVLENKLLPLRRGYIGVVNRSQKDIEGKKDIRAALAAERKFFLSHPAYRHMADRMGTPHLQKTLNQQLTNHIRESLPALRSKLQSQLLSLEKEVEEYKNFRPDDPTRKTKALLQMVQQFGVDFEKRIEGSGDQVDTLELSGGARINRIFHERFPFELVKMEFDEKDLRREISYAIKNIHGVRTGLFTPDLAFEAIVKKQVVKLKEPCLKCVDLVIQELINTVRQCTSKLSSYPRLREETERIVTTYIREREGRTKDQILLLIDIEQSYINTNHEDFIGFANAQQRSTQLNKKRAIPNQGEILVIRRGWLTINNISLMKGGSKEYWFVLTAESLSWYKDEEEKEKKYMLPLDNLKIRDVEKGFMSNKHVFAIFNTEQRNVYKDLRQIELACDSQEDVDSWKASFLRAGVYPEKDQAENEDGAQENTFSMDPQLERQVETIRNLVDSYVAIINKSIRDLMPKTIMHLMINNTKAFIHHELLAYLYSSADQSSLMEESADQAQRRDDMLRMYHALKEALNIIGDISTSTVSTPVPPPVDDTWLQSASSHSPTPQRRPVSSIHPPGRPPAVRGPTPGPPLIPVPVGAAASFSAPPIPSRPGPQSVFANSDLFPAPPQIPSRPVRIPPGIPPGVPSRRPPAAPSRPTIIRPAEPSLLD
Chain of UniProt Q9UBQ6 (Q9UBQ6 whole entry, looked up): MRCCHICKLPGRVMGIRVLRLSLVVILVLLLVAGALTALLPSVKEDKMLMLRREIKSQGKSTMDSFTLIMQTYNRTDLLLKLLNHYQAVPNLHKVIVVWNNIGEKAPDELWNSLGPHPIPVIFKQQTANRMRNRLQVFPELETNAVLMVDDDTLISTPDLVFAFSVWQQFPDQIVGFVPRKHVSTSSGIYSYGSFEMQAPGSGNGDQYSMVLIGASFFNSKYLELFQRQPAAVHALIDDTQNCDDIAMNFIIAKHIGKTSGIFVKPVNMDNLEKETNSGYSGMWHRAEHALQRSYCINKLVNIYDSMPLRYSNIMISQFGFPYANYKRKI
Chain of UniProt Q6UX07 (Q6UX07 whole entry, looked up): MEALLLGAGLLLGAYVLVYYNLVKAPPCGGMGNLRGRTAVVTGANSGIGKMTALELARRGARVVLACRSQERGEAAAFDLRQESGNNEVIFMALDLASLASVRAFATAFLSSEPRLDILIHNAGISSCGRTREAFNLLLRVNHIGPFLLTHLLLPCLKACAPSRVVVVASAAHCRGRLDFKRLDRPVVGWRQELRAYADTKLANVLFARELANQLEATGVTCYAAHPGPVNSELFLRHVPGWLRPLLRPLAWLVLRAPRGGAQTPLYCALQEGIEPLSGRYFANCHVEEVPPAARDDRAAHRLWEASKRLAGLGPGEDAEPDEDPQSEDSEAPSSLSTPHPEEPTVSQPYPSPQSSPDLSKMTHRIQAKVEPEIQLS
Chain of UniProt Q15392 (Q15392 whole entry, looked up): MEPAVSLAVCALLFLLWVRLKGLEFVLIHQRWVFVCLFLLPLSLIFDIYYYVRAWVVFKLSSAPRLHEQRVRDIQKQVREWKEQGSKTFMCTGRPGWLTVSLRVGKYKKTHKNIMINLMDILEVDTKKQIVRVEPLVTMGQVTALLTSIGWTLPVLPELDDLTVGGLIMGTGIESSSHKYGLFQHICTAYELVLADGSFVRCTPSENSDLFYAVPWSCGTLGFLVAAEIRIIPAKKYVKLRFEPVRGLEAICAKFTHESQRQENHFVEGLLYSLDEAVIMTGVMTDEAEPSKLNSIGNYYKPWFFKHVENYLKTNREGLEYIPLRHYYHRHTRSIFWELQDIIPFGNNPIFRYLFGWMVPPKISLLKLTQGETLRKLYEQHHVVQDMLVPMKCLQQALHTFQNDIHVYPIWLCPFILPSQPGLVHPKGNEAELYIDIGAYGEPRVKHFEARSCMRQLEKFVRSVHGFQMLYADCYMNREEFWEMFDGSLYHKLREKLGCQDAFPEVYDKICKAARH
Chain of UniProt Q7L014 (Q7L014 whole entry, looked up): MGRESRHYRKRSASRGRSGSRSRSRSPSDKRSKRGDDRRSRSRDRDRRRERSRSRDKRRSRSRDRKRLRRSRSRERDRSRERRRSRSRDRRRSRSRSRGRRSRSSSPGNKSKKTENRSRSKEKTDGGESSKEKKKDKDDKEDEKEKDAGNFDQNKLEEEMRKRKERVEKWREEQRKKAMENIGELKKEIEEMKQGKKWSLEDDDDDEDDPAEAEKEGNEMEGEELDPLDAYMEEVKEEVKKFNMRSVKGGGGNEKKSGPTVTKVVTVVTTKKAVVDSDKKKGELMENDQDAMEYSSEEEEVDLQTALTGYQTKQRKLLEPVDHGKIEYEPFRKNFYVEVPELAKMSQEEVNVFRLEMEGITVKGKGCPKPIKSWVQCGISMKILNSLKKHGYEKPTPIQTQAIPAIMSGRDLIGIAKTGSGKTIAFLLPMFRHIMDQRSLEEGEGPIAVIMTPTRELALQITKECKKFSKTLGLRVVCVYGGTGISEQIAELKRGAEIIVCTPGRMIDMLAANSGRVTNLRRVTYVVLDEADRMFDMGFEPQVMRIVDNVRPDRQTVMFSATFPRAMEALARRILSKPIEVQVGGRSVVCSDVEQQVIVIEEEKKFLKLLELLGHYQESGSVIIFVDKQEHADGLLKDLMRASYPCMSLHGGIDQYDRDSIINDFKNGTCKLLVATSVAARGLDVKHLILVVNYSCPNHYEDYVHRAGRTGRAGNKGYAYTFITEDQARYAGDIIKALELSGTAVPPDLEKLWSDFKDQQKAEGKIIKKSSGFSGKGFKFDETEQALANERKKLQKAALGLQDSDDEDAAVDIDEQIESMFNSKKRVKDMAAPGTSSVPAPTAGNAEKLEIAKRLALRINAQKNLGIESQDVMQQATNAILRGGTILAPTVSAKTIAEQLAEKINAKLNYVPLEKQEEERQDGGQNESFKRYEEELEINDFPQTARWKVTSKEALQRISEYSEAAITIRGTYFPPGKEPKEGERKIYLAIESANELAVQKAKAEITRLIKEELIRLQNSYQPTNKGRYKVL
Chain of UniProt Q9H2P9 (Q9H2P9 whole entry, looked up): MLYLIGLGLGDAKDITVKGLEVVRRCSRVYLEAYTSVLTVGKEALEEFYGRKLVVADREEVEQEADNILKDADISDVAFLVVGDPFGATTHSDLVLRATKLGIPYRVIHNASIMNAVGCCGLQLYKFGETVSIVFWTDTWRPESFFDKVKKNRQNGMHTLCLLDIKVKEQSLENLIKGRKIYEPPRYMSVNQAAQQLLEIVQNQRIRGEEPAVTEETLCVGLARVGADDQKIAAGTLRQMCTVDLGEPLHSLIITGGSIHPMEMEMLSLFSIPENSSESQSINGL

Compound in this experiment: CN1CCN(c2nc(C3=C(c4c[nH]c5ccccc45)C(=O)NC3=O)c3ccccc3n2)CC1 [sotrastaurin]
The experiment in a line: log2 fold change, soluble protein after heating vs DMSO (PISA); higher = thermal stabilisation; K562 cells, 10 uM, 30 min; active = over 0.2 and 3.5 SD of the protein, either way, in both replicates (recomputed). Put shortly:
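K562 cells at 2×10^6 cells/mL were treated with 10 μM compound for 30 min. Aliquots were heated for 3 min across 48°C-58°C, pooled, and extracted in PBS with 0.5% NP-40 at 4°C; soluble protein was the supernatant after 21,000xg for 90 min. Soluble protein was quantified by TMTpro 16plex LC-MS/MS with channel sums equalised, and reported as log2 fold change in thermal stability against DMSO controls, with values from duplicates.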
Take DDB1 (UniProt Q16531): the log2 fold change was 0.04.

For the target DNM2 (UniProt P50570), the log2 fold change was 0.043.

Consider ESS2 (UniProt Q96DF8), for which the log2 fold change was -0.025.

With DCUN1D1 (UniProt Q96GG9), the log2 fold change was -0.001.

For EXOC4 (UniProt Q96A65), the log2 fold change is -0.224.

As for EDC4 (UniProt Q6P2E9), the log2 fold change is -0.109.

On to DAB2 (UniProt P98082), for which the log2 fold change is 0.009.

DHRS7B (UniProt Q6IAN0): the log2 fold change was 0.148.

Turning to F5 (UniProt P12259), the log2 fold change was 0.139.

Regarding DDX46 (UniProt Q7L014), the log2 fold change was -0.197.

Take EXTL2 (UniProt Q9UBQ6): the log2 fold change is 0.036.

As to DYNC1LI2 (UniProt O43237), the log2 fold change was -0.079.

EFL1 (UniProt Q7Z2Z2): the log2 fold change was -0.004.

Take CUX1 isoform 3 (UniProt P39880): the log2 fold change is -0.003.

Consider FAM114A2 (UniProt Q9NRY5), for which the log2 fold change was -0.048.

On to CTSH (UniProt P09668), for which the log2 fold change is 0.044.

DHX36 (UniProt Q9H2U1): the log2 fold change was 0.021.

DNAH11 (UniProt Q96DT5): the log2 fold change is 0.317.

In the case of DPH5 isoform 5 (UniProt Q9H2P9), the log2 fold change was -0.017.

Turning to DHCR24 (UniProt Q15392), the log2 fold change is 0.567.

As for DHRS13 (UniProt Q6UX07), the log2 fold change was -0.17.

With CUX1 isoform 2 (UniProt Q13948), the log2 fold change is -0.012.

As to DBNL isoform 3 (UniProt Q9UJU6), the log2 fold change was -0.014.
